This note sets out measurements from PubChem BioAssay AID686996 (Broad Institute, 2013).

Structures are written as SMILES. Hit rate of the full screen: of about 350,000 compounds, about 1,900 (0.54%) were called active.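 Rule for the calls: active = mean inhibition across replicates at least about 35%, with every replicate also reaching that limit (limit read from the data); inconclusive = only one of the two criteria met; inactive = neither criterion met.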 The sample as a whole holds a higher share of actives than the screen did.

For orientation: inhibition means the relative decrease from the control value, in per cent.

Sequence of Caspase-6 (Homo sapiens) (P55212 24-179 limits assumed): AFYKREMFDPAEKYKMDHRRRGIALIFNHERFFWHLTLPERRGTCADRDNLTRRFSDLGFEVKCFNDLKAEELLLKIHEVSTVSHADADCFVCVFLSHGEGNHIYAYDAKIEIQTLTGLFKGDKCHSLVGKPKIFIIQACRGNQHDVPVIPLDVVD
Sequence of Caspase-6 (Homo sapiens) (P55212 194-293 limits assumed): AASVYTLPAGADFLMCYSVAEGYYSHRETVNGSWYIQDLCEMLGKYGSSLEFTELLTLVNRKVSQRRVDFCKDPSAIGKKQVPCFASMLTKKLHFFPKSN

This experiment has as its target Caspase-6 (Homo sapiens) (UniProt P55212). Briefly: inhibition of CASP6 peptide cleavage – biochemical, VEID-R110 fluorescence, single point, set 2, primary screen (AID 686996).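 Note: 0% = median of neutral control wells and 100% = no fluorescence left.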 The conditions noted are these: purified caspase-6, Z-VEID-R110 cleavage fluorescence; at 12.5 µM; active compounds read high.
On to `COC(=O)c1ccc(COc2ccc(/C=C/C(=O)c3ccc(OC)c(CSCC(=O)O)c3)cc2OC)cc1`, for which the inhibition is 41% (active).
The same measure for `COc1ccc(S(=O)(=O)N(C)C[C@H]2Oc3c(NC(=O)CCCCCC(=O)Nc4ccccc4N)cccc3C(=O)N([C@H](C)CO)C[C@H]2C)cc1`: -1.7% (inactive); for `N#C[C@H]1[C@@H](c2ccccc2C2=CCCC2)[C@H](CO)N1C(=O)c1cccc(F)c1`: 0.224% (inactive).
For `C[C@@H]1CN([C@@H](C)CO)C(=O)c2cccc(NS(=O)(=O)c3ccc(Cl)cc3)c2O[C@@H]1CN(C)Cc1ccccc1`, the inhibition is 0.793% (inactive).
With `CCC(=O)N1[C@H](C(=O)OC)[C@@H](CO)[C@@H]2Cn3c(ccc(-c4cccc(F)c4)c3=O)[C@@H]21` the figure was -0.171% (inactive); with `C[C@H](CO)N1C[C@H](C)[C@H](CN(C)Cc2ccc(C(F)(F)F)cc2)OCCCC[C@H](C)Oc2ccc(NS(=O)(=O)c3ccc(Cl)cc3)cc2C1=O`, 0% (inactive).
For `C=CC1=C(C(=O)O)N2C(=O)[C@@H](NC(=O)/C(=N/OCC(=O)O)c3csc(N)n3)[C@H]2SC1`, the inhibition is 88.2% (active).
The same measure for `CCN1CCN(C(=O)N[C@@H](C(=O)N[C@@H]2C(=O)N3C(C(=O)O)=C(CSc4nnnn4C)CS[C@H]23)c2ccc(O)cc2)C(=O)C1=O`: 0.383% (inactive).
With `O=S(=O)(c1ccccc1)N1[C@H](CO)[C@@H]2c3ccccc3NC[C@@H]21` the figure was -2.35% (inactive); with `C[C@H](NC(=O)C[C@@H]1C[C@@H]2c3cc(NC(=O)Nc4ccc(C(F)(F)F)cc4)ccc3O[C@@H]2[C@H](CO)O1)c1ccccc1`, -2.54% (inactive); with `C[C@@H](NC(=O)C[C@H]1CC[C@@H](NC(=O)Cc2ccccn2)[C@@H](CO)O1)c1ccccc1`, -7.46% (inactive).
In the case of `CN(C)[C@@H]1C(=O)C(C(N)=O)=C(O)[C@@]2(O)C(=O)C3=C(O)c4c(O)ccc(Cl)c4[C@@H](O)[C@H]3C[C@@H]12`, the inhibition is 49.5% (active).
With `COc1ccc2c3c([nH]c2c1)[C@H](CO)N(Cc1nccs1)CC31CCN(Cc2cccnc2)CC1` the figure was 1.89% (inactive); with `O=S(=O)(N[C@H]1CC[C@@H](CCNS(=O)(=O)c2ccccc2Cl)O[C@@H]1CO)c1ccccc1`, 1.46% (inactive).
The same measure for `CCO[C@@H]1OC(C(=O)N2CCOCC2)=C[C@H](C)[C@H]1CCCO`: -0.276% (inactive); for `N#CC1=C(N)Oc2[nH]c(=S)[nH]c(=O)c2C12C(=O)Nc1ccccc12` (stereo unspecified): 45.4% (active); for `CCCNC(=O)C[C@H]1C[C@@H]2c3cc(NS(=O)(=O)c4cccc(OC)c4)ccc3O[C@@H]2[C@@H](CO)O1`: 2.43% (inactive).
For the compound `Cc1ccccc1NC(=O)CN1C(=O)N/C(=C\c2cccn2-c2cccc(C(=O)O)c2)C1=O`, the inhibition was 63.2% (active).
With `CC(C)(C)[S@](=O)N1Cc2cc(C(=O)N3CCCCC3)nc(-c3cccc(-c4ccccc4F)c3)c2[C@@H]1CCO` the figure was -3.88% (inactive).
With `COc1ccccc1CCNC(=O)C1CCN(C(=O)/C=C/c2ccccc2)CC1` the figure was -1.88% (inactive); with `CN1C(=O)c2cc(NC(=O)C3CC3)ccc2OC[C@@H]2O[C@@H](CC(=O)NCC3CCCCC3)CC[C@@H]21`, -1.04% (inactive).
With `O=C(O)C(c1ccccc1)N1C(=O)/C(=C\c2ccc(-c3cccc(Cl)c3)o2)SC1=S` (stereo unspecified), the inhibition is 89.6% (active).
The same measure for `C[C@@H]1CN([C@H](C)CO)S(=O)(=O)c2ccc(C#C[C@@H](C)O)cc2O[C@H]1CN(C)C(=O)CC1CC1`: 0.478% (inactive).
Turning to `COc1ccccc1CCC(=O)OCC(=O)N1CCN(S(=O)(=O)c2ccc(C)cc2C)CC1`, the inhibition was 0.558% (inactive).
For the compound `O=C(CCN1C(=O)c2ccccc2C1=O)Nc1cccc(F)c1`, the inhibition is -0.612% (inactive).
With `C[C@@H]1CCCCO[C@H](CN(C)C(=O)Cc2ccccc2)[C@H](C)CN([C@H](C)CO)C(=O)c2cc(NS(=O)(=O)c3cn(C)cn3)ccc2O1` the figure was -3.5% (inactive); with `NC1=CC(=O)C(=O)c2cccnc21`, 93.8% (active).
With `COc1ccc(C(=O)N2C[C@@H]3[C@H](c4ccccc42)[C@H](CO)N3Cc2ccc3c(c2)OCO3)cc1`, the inhibition was -0.922% (inactive).
As to `C[C@@H](O)C#Cc1ccc([C@H]2[C@@H](CO)N3CCCCN(S(=O)(=O)c4ccccc4)C[C@@H]23)cc1`, the inhibition is -3.52% (inactive).
With `CCOc1ccc(CCN2C(=O)c3cccnc3C2=O)cc1OCC` the figure was 3.27% (inactive); with `O=C(CCCN1C(=O)/C(=C/c2cccs2)SC1=S)Nc1ccc(O)cc1`, 0.413% (inactive).
With `C[C@@H]1CCCCO[C@@H](CN(C)Cc2ccccc2)[C@H](C)CN([C@H](C)CO)C(=O)c2cc(NS(=O)(=O)c3cccs3)ccc2O1`, the inhibition is -0.17% (inactive).
The same measure for `N#CC1=C(N)Oc2n[nH]c(CSc3ccccc3)c2C12C(=O)Nc1ccccc12` (stereo unspecified): 7.38% (inactive); for `O=C(C1CCCCC1)N1CC(=O)N2[C@H](CO)[C@@H](c3ccc(C#Cc4cccc(F)c4)cc3)[C@@H]2C1`: -1.89% (inactive); for `Cc1ccc(S(=O)(=O)N/N=C(\c2ccccc2)C2CC2)cc1`: 8.02% (inactive).
For `CC=Cc1ccc2n(c1=O)C[C@@H]1[C@@H](CO)[C@H](C(=O)N(C)C)[C@H]2N1CCc1ccccc1` (mixture of isomers), the inhibition is -1.44% (inactive).
Turning to `CCC(=O)N(C)C[C@H]1Oc2ncc(C#Cc3cccnc3)cc2C(=O)N([C@H](C)CO)C[C@H]1C`, the inhibition was 2.38% (inactive).
With `CCCNC(=O)[C@@H]1[C@@H](CO)[C@@H]2Cn3c(ccc(-c4ccccc4F)c3=O)[C@H]1N2CC1CC1` the figure was 0.74% (inactive); with `Cc1ccccc1-c1ccc2c(c1)O[C@H](CN(C)Cc1ccc(C(=O)O)cc1)[C@@H](C)CN([C@H](C)CO)S2(=O)=O`, -3.25% (inactive); with `Cc1ccc(S(=O)(=O)N2CCN(C(=O)COC(=O)CNC(=O)c3ccc(C(C)(C)C)cc3)CC2)c(C)c1`, 53.3% (active).
With `C[C@@H]1CN([C@H](C)CO)C(=O)Cc2cc(NC(=O)CCN3CCOCC3)ccc2O[C@H]1CN(C)C`, the inhibition is 0.558% (inactive).
For the compound `C[C@@H]1CCCCO[C@H](CN(C)S(=O)(=O)c2cccs2)[C@@H](C)CN([C@@H](C)CO)C(=O)c2cc(NC(=O)Nc3ccc4c(c3)OCO4)ccc2O1`, the inhibition is 0.247% (inactive).
With `C/C=C/c1ccc([C@H]2[C@@H](CO)N(C(C)=O)[C@H]2CNC(=O)c2ccncc2)cc1` the figure was -0.501% (inactive); with `O=C(c1snnc1-c1ccccc1)N1CCOCC1`, -0.096% (inactive).
The same measure for `COc1ccc(NC(=O)c2sc(=O)n(Cc3ccc(S(=O)(=O)N(C)C)cc3)c2C)cc1`: -0.522% (inactive); for `Cc1cc(C(=O)CCC(=O)NNC(=O)c2ccccc2O)c(C)s1`: 4.5% (inactive).
